# Source: PubChem (National Center for Advancing Translational Sciences (NCATS))
# Most compounds without a hit are left out; they make up all but 19% or so of the library.
# DT40 TDP1 CPT: qHTS for Inhibitors of human tyrosyl-DNA phosphodiesterase 1 (TDP1): qHTS in cells in presence of CPT; chicken DT40 Tdp1-/-;hTDP1 cells + 20 nM CPT, ATP luminescence, 48 h; Potency, µM (highest dose often 46.2 µM), for the others: top-dose activity change, negative = growth inhibition, actives largely listed as inhibitors; 12% of 420,000 active; note: potency is the fitted concentration of half-maximal effect; % is set by controls: 0 for no effect and ±100 for the full control effect; nearly all actives have a fitted effect of over 55% in size
#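 Cell growth measured by CellTiter-Glo luminescence after a minimum 48 h, 37 C compound exposure with 20 nM CPT in Tdp1-knockout DT40 cells stably expressing hTDP1, seeded 400/well; qHTS titration format.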
# Chronic BCR inh: qHTS Assay to Find Inhibitors of Chronic Active B-Cell Receptor Signaling | ABC-DLBCL IkBa-CBG/CBR reporter, luminescence ratio, 4 h | Potency, µM (series often up to 46.1 µM), inactives show at the top dose activity change, negative = inhibition, most hits filed as inhibitors | 0.05% of 340,000 active; active = well fitted inhibition curve with a large enough effect in the signal ratio, with a control signal flat, not every such curve was filed as active; inconclusive = small, poorly fitted or top-dose-only effect, or effect the other way, or a change in a side signal; the % refers to the signal ratio;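 note: potency is the fitted concentration of half-maximal effect; plate controls were basal doxycycline-induced cells for no effect and cells given 10 µM MG132 for full effect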
#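 Concentration-response series (up to 46 uM) were applied to TMD8 dual-reporter cells for 4 h at 37C with doxycycline. Green/red ratio, after filter-overlap correction, defined %Activity; red signal alone was normalised to basal cells and zero luminescence.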
# MCF10A rerep: A quantitative high throughput screen for small molecules that induce DNA re-replication in MCF 10a normal breast cells | MCF 10A DNA re-replication, Hoechst nuclear intensity, 48 h | Potency, µM (highest dose often 46.1 µM), without a hit: top-dose activity, positive = re-replication, actives largely listed as activators | 2.9% of 350,000 active | AID 624296, 2012; note: potency is the fitted concentration of half-maximal effect; % of control where 0% means no effect; nearly all actives have a fitted effect of over 50% in size
# IL-1B inflam inh: qHTS for Inhibitors of Inflammasome Signaling: IL-1-beta AlphaLISA Primary Screen; THP-1 LPS/ATP IL-1B secretion, AlphaLISA, 16 h; active compounds read low; activity change, % at 57.5 µM; 4.7% of 360,000 active; AID 743279, 2014; in the data active = activity change below about -50%; inconclusive = mostly about -30% to -49%; note: % is set by controls: 0 for no effect and ±100 for the full control effect
#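 THP-1 cells pretreated 1 hr with compounds (up to 57.5 uM final), then stimulated with LPS (250 ng/mL final) plus ATP (1.25 mM final); secreted IL-1B measured by AlphaLISA after 16 hr, decreased signal indicating inhibition.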
# SW480 rereplic: A quantitative high throughput screen for small molecules that induce DNA re-replication in SW480 colon adenocarcinoma cells; AID 624297, 2012; SW480 DNA re-replication, Hoechst DNA content imaging, 48 h; Potency, µM (series often up to 46.1 µM), inactives show at the top dose re-replication activation, usual class: activators; 1.8% of 340,000 active; note: potency is the fitted concentration of half-maximal effect; % of control where 0% means no effect; nearly all actives have a fitted effect of over 55% in size
#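 Readout is total intensity of Hoechst-stained nuclei, excited at 405 nm and collected at 500-530 nm. Compound treatment lasted 48 hr at 37 C in 5% CO2 before staining.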
# TDP1 cell noCPT: qHTS for Inhibitors of human tyrosyl-DNA phosphodiesterase 1 (TDP1): qHTS in cells in absence of CPT; DT40 Tdp1-/- hTDP1 cells, no CPT, ATP luminescence, 48 h; Potency, µM (titrated, usually from 46.2 µM), for the others: at the highest dose activity change, negative = growth inhibition, usual class: inhibitors; 15% of 420,000 active; AID 686978, 2013; note: potency is the fitted concentration of half-maximal effect; % is set by controls: 0 for no effect and ±100 for the full control effect; nearly all actives have a fitted effect of over 55% in size
#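 Chicken DT40 Tdp1-/- cells complemented with human TDP1, screened without camptothecin (DMSO vehicle only), 400 cells/well. Compounds pin-transferred, cells incubated at 37 °C for at least 48 hr. Growth read as ATP-dependent luminescence (CellTiter-Glo, 30 min at RT).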
# Starred values were filed as active, the others as inactive; u = inconclusive; x = no result given; [ ] = remark or other dose. Unless noted, calls come from the whole dose curve; as a rule, active = well fitted curve in the direction sought with a large enough effect; inconclusive = small, poorly fitted or top-dose-only effect, or another doubt; inactive = no such curve, though single readings can be large; an effect the other way counts as inactive or inconclusive.
SMILES,DT40 TDP1 CPT,Chronic BCR inh,MCF10A rerep,IL-1B inflam inh,SW480 rereplic,TDP1 cell noCPT
CN1CCN(CCCNC(=O)c2ccc(CS(=O)(=O)c3ccc(Br)cc3)o2)CC1,-1%,u,-2%,22,0%,5%
O=C(Nc1ccc(S(=O)(=O)Nc2ncccn2)cc1)c1ccc2ncsc2c1,u,u,-4%,-13,-7%,u
Nc1nc(N)c(-c2ccccc2)s1,-10%,x,0%,x,-1%,-1%
CCOc1ccc(C(=O)NC(=S)Nc2cccc(S(=O)(=O)NC3=NCCC3)c2)cc1,0.82µM*,u,2.6µM*,0,u,0.82µM*
COc1ccc(S(=O)(=O)N(C(=O)C(C)C)c2ccc3oc(=O)sc3c2)cc1,10µM*,u,u,50,28%,16µM*
C=CCn1c(SCC(=O)N2CCc3ccccc3C2)nc2sc(CC)cc2c1=O,u,u,15%,-2,-1%,u
CCOC(=O)C1(C(=O)OCC)C(C)CC(=O)N1c1ccccc1OC (stereo not drawn),-11%,x,x,10,x,8%
CCC1(c2ccccc2)NC(=O)N(CC(=O)NCc2ccccc2OC)C1=O (stereo not drawn),2%,0%,-19%,-7,9%,0%
CCc1ccc(NC(=O)C2=CC(c3cccs3)=NS(=O)(=O)N2C)cc1,u,15%,-3%,-19,0%,16µM*
Cc1cc(C)c2c(CCl)cc(=O)oc2c1,0.92µM*,u,5.2µM*,x,3.7µM*,0.92µM*
Cn1cnnc1Sc1nc([N+](=O)[O-])nn1C,-1%,0%,2%,10,-116%,6%
O=C(NC1CCCCC1)c1nc(-c2c(F)cccc2F)oc1-c1ccccc1,23µM*,x,x,-14,x,26µM*
COc1ccc(OC)c(CN2C(=O)CSCC2(C)C(=O)NC(C)C)c1 (stereo not drawn),-24%,x,x,58,x,-11%
CCOC(=O)/C=C/C(=O)Nc1ccc(S(=O)(=O)N2CCc3ccccc32)cc1,23µM*,u,u,u,17%,15µM*
CSCCC(NC(=O)c1ccc([N+](=O)[O-])cc1Cl)C(=O)OC(C)C(=O)NCc1ccco1 (stereo not drawn),-30%,-18%,3%,6,0%,0%
O=C(Nc1ccccc1)Nc1nnc(CSCc2ccccc2Cl)s1,21µM*,1%,15µM*,14,x,u
Cc1ccccc1N1CCN(C(=O)C2CCC(=O)N(C3CCCC3)C2)CC1 (stereo not drawn),-10%,0%,17%,33,5%,6%
Cc1ccc(NC(=O)NCCOCCn2c(=O)oc3ccccc32)cc1F,5.8µM*,x,x,x,x,5.8µM*
COCCNc1nc(NCc2cccc(OC)c2)c2sc(-c3ccccc3)cc2n1,18µM*,x,x,-112*,x,13µM*
CC(C)CCN1C(Nc2ccccc2)=NC[C@@H]1Cc1ccccc1,u,-31%,-2%,-15,-13%,16µM*
Cc1cccc(NC(=O)C(=O)NCC2CCCN2S(=O)(=O)c2cccs2)c1 (stereo not drawn),13µM*,x,x,24,x,8.2µM*
CCOC(=O)c1c(Nc2ccccc2OCCOC)n[nH]c1C,u,1%,1%,u,-5%,-19%
CC(C)(C)NC(=S)N1CCC(C(=O)c2ccc(Cl)cc2)CC1,-11%,u,0%,-6,-3%,-2%
CCOC(=O)N1CCN(C(=O)c2ccc3c(=O)n(Cc4ccc(OC)cc4)c(=S)[nH]c3c2)CC1,u,-3%,1%,-8,3%,u
CC(=O)NC1[C@H]([C@H](O)[C@H](O)CO)OC(C(=O)O)=C[C@H]1N=C(N)N (stereo partly drawn),x,x,4%,x,4%,x
SMILES,DT40 TDP1 CPT,Chronic BCR inh,MCF10A rerep,IL-1B inflam inh,SW480 rereplic,TDP1 cell noCPT
C[C@@H]1C[C@H](Nc2ccccc2)c2ccccc2N1C(=O)c1cccnc1,7.3µM*,u,13µM*,-3,u,4.6µM*
COc1cc(C(=O)O[C@H]2CC(C)=CC[C@@]3(C)CC[C@@](O)(C(C)C)[C@H]23)ccc1O,-20%,u,-17%,46,4%,u
CCOC(=O)C1(C)CCCCN1C(=O)c1ccc(F)c(C)c1 (stereo not drawn),-66%,x,x,1,x,u
COc1ccc(CCn2c(=S)[nH]c(=O)c3c(C)cc(C)nc32)cc1OC,2%,x,x,x,x,-19%
N=c1c(C(=O)NC2CCCC2)cc2c(=O)n3ccccc3nc2n1Cc1ccccc1,u,1%,u,0,u,u
COc1ccc(NC(=O)CC2C(=O)N(C)C(=S)N2Cc2ccc3c(c2)OCO3)cc1 (stereo not drawn),2%,-1%,5%,12,u,-2%
Cc1cccc(Cl)c1NC(=S)N1CCN(c2ccc([N+](=O)[O-])cn2)CC1,u,u,-1%,-18,-1%,26µM*
CCOc1ccc(N2C(=O)C3C(C2=O)C3(c2ccccc2)c2ccccc2)cc1 (stereo not drawn),18µM*,u,24%,-22,6%,u
COc1ccccc1CCNC(=O)Cc1c(C)c2ccc(O)cc2oc1=O,8%,x,x,x,x,-17%
Cc1ccc(/C(=N/Nc2nc3ccccc3s2)C2=C(O)c3ccccc3C2=O)cc1,u,-1%,u,24,u,u
CC(C)(CO)NC(=O)c1ccc2c(c1)C(=O)c1ccccc1-2,-19%,1%,4%,-28,-3%,18µM*
